Active and inactive are the calls of the source. The calls were made as follows: active = hit-call score of the fitted dose curve at least 0.9, where 1 is the maximum; inactive = score below 0.9.
assay: ATG_TA_CIS: Attagene CIS-FACTORIAL HepG2 Assay for human TA Basal Promoter (AID 2282964); conditions: HepG2 Attagene CIS-factorial TA basal promoter reporter; actives raise or lower the signal
Description: ATG_CIS is a cell-based, multiplexed-readout assay that uses HepG2, a human liver cell line, with measurements taken at 24 hours after chemical dosing in a 24-well plate.ATG_TA_CIS is one of 52 assay component(s) measured or calculated from the ATG_CIS assay. It is designed to make measurements of mRNA induction, a form of inducible reporter, as detected with fluorescence intensity signals by Reverse transcription polymerase chain reaction (RT-PCR) and Capillary electrophoresis technology.Data from the assay component ATG_TA_CIS was analyzed into 1 assay endpoint. This assay endpoint, ATG_TA_CIS, was analyzed with bidirectional fitting relative to DMSO as the negative control and baseline of activity. Using a type of inducible reporter, measures of mRNA for gain or loss-of-signal activity can be used to understand the background control at the transcription factor-level as they relate to the gene . Furthermore, this assay endpoint can be referred to as a secondary readout, because this assay has produced multiple assay endpoints where this one serves a background control function. To generalize the intended target to other relatable targets, this assay endpoint is annotated to the background measurement intended target family, where the subfamily is internal marker.
Human liver HepG2 cells are transiently transfected with multiple reporter transcription units (MRTUs) in 6-well plates using FuGene 6 reagent (Roche; 3 ml FuGene/1 mg DNA). The MRTU constructs are regulated by a cis-regulating element (promoter). […] A major difference between the CIS and TRANS system is that in CIS activities of endogenous TFs are measured, whereas the TRANS assay evaluates changes in activities of exogenous, chimeric NR-Gal4 proteins. […] At the end of 24 hour incubation, total RNA was isolated using TriZol reagent (Invitrogen). The isolated RNA is then reverse-transcribed using oligo(dT) primer and Mo-MLV reverse transcriptase (Invitrogen) with DNAse I (Ambion) treatment for 30 min. The one-tenth of the produced cDNA was amplified by PCR using Taq DNA polymerase (Invitrogen) and two reporter sequence-specific primers. The PCR products were fluorescently labeled by primer extension with 6-arboxyfluorescein (6-FAM) 5'-labeled reporter sequence-specific primer (2 min at 95 C, 20 s at 68 C and 10 min at 72 C) and these products were digested with 5U of HpaI (New England Biolabs) for 2h at 37 C. The fragments were purified using Qiaquick PCR columns (Qiagen), analyzed on an ABI 3130xL genetic analyzer (Applied Biosystems) with peak positions identified by using a set of X-rhodamine (ROX)-labeled MapMarker1000 molecular weight standards (BioVentures). The raw capillary electrophoresis data was processed using Attagraph software (Attagene).

outcome, inactive:
CC(=O)NS(=O)(=O)c1ccc(N)cc1
CC1=NN(c2cc(S(=O)(=O)O)ccc2Cl)C(=O)C1N=Nc1ccccc1 (stereo not given)
CC1(C)O[C@@H]2C[C@H]3[C@@H]4C[C@H](F)C5=CC(=O)CC[C@]5(C)[C@H]4[C@@H](O)C[C@]3(C)[C@]2(C(=O)CO)O1
CC1=CC[C@H]2C[C@@H]1C2(C)C
CCCCCC/C=C\CCCCCCCC(=O)O
Cc1cc(C)c(C)c(C)c1
C[Si](C)(CCCN)O[Si](C)(C)CCCN
CCCCCCOC(=O)C(C)CC (stereo not given)
O=S(=O)(O)c1ccc2cc(O)c(S(=O)(=O)O)cc2c1
Cc1ccc(C(C)c2ccc(C)c(C)c2)cc1C
CCOc1nc(F)cc2nc(S(=O)(=O)Nc3c(Cl)cccc3C(=O)OC)nn12
COc1ccc([C@@H]2CC(=O)c3c(O)cc(O[C@@H]4O[C@H](CO[C@@H]5O[C@@H](C)[C@H](O)[C@@H](O)[C@H]5O)[C@@H](O)[C@H](O)[C@H]4O)cc3O2)cc1OC
O=C1C=CC(=O)O1
CCCCCCCCCCOC(C)=O
CC(C)COC(=O)C=Cc1ccccc1
Cc1ccc(N)c([N+](=O)[O-])c1
CC(=O)c1ccc[nH]1
CCc1nccnc1C
O=C(O)Cc1c(Cl)ccc(Cl)c1Cl
CCCCCCCCCCCCCCCCCC#N
CC1=NC(C)OC1C (stereo not given)
NC(=O)NNC(N)=O
Cc1ccc2c(c1)C(=O)c1ccccc1C2=O
OCCCS
COC(=O)c1cc(Cl)ccc1[N+](=O)[O-]
C=C(C)C(=O)OCC(C)C
CC(=O)CC(N)=O
O=S(=O)(O)c1cc(S(=O)(=O)O)c2ccc3c(S(=O)(=O)O)cc(S(=O)(=O)O)c4ccc1c2c43
CCN(Cc1cccc(S(=O)(=O)O)c1)c1ccc(C(=C2C=CC(=[N+](CC)Cc3cccc(S(=O)(=O)[O-])c3)C=C2)c2ccccc2)cc1
CCOC(F)(F)C(F)(F)C(F)(F)C(F)(F)F
Nc1ccc(N)c(Cl)c1
OCCc1ccncc1
Cc1ccc(C(C)(C)C)cc1
COC(=O)C1=C(C)NC(C)=C(C(=O)OCC(C)C)C1c1ccccc1[N+](=O)[O-] (stereo not given)
C=CC(=O)OCCC(=O)O
N=c1ccn2c(n1)O[C@H]1[C@H](O)[C@@H](CO)O[C@H]12
N[C@H]1C(O)O[C@H](CO)[C@H](O)[C@@H]1O (stereo not given in full)
Nc1ccc(-c2ccc(F)cc2)cc1
O=[N+]([O-])c1ccc(CO)cc1

AC50, active:
CCOC(=O)N1CCC(=C2c3ccc(Cl)cc3CCc3cccnc32)CC1 7.49 µM

— PubChem BioAssay (EPA / NIEHS)
